The results in this text go back to PubChem BioAssay (NCI).

Values joined by “and” are separate entries in the source; they are usually repeats but may differ in a detail not shown here. Equal values may be shown once. About 83,000 compounds went through this panel and 20% of them were active in at least one assay; those are over-represented in the sample as a whole.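 The endpoint reported here, percent growth, reads 100 for growth as untreated, 0 for no net growth and -100 for all cells dead.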 Active and inactive are the calls of the source. Rule for the calls: active = growth percent below 10; inactive = the rest.

Common to all, as to test: NCI-60 one-dose screen, 48 h (100 = growth as untreated, 0 = no growth, -100 = all killed)
One assay deals with NCI-H23 lung. The note with it: 10 µM unless noted.
The test system of the next assay is NCI-H226 lung. The following applies: 10 µM unless noted.
In the next assay the test system is NCI-H322M lung. The note with it: 10 µM unless noted.
Another assay concerns HOP-62 NSCLC. The following applies: 10 µM unless noted.
The subject of another assay is HOP-92 NSCLC. The note with it: 10 µM.
The subject of a further assay is NCI-H522 lung. The note with it: 10 µM.
Another assay has as its system 786-0 renal. The note with it: 10 µM unless noted.
The next assay deals with A549/ATCC NSCLC. The note with it: 10 µM unless noted.
The next assay has as its system NCI-H460 lung. The following applies: 10 µM unless noted.
The next assay concerns COLO 205 colon. The following applies: 10 µM unless noted.

Regarding `O=C1C=C(Nc2ccccc2)c2ccccc2C1=O`, the growth in the assay with NCI-H23 lung was 23% (inactive) and 66.1% (inactive); in the assay on NCI-H226 lung it was 66.4% (inactive) and 83.4% (inactive); with NCI-H322M lung, 88.3% (inactive) and 98.1% (inactive); with HOP-62 NSCLC, 19.1% (inactive) and 123% (inactive); with HOP-92 NSCLC, 89.7% (inactive); in the assay with NCI-H522 lung it was 76.8% (inactive) and 86.6% (inactive). Besides, the growth in the assay with 786-0 renal is 99.8% (inactive) and 99.3% (inactive).

As to `CCCCCCCCCCCCCCCc1ccc(N)c(OC2OC(CO)C(O)C(O)C2O)c1` (configuration not stated), the growth was 80.9% (inactive) with NCI-H23 lung; 96.4% (inactive) with NCI-H226 lung; 77.1% (inactive) with NCI-H322M lung; 73.9% (inactive) in the assay with HOP-62 NSCLC; 82% (inactive) in the assay on HOP-92 NSCLC; -63.5% (active) in the assay with NCI-H522 lung. The growth in the assay on A549/ATCC NSCLC is 86% (inactive); with 786-0 renal, 81.7% (inactive).

Consider `NC(Cc1c[nH]c2ccccc12)C(=O)O` (configuration not stated), for which the growth with NCI-H23 lung was 106% (inactive) and 108% (inactive); in the assay on NCI-H226 lung it was 90.6% (inactive) and 103% (inactive); in the assay on NCI-H322M lung, 98.8% (inactive) and 111% (inactive); in the assay with HOP-62 NSCLC, 64.3% (inactive) and 96.3% (inactive); in the assay with HOP-92 NSCLC it was 75.5% (inactive); in the assay with NCI-H522 lung it was 86% (inactive) and 93.1% (inactive). For the same compound, the growth is 113% (inactive) and 97.8% (inactive) in the assay with A549/ATCC NSCLC; 69.5% (inactive) and 99.7% (inactive) with 786-0 renal.

In the case of `COc1ccc2cc1Oc1ccc(cc1)C[C@H]1c3cc(c(OC)cc3CCN1C)Oc1c(OC)c(OC)cc3c1[C@H](C2)N(C)CC3`, the growth in the assay on NCI-H23 lung was 92.7% (inactive); in the assay on NCI-H226 lung, 113% (inactive); in the assay on NCI-H322M lung it was 52.6% (inactive); with HOP-62 NSCLC it was 17.7% (inactive); in the assay with NCI-H522 lung it was 1.42% (active); in the assay on 786-0 renal, 46.3% (inactive).

As for `Brc1ccc(SSc2ccc(Br)cc2)cc1`, the growth in the assay with NCI-H23 lung was 72.5% (inactive); with NCI-H226 lung, 93.7% (inactive); with NCI-H322M lung, 91.8% (inactive); with HOP-62 NSCLC it was 75.3% (inactive); in the assay on HOP-92 NSCLC it was 98.4% (inactive); with NCI-H522 lung it was 85.2% (inactive). Further, the growth with 786-0 renal was 59% (inactive).

With `Cc1cc2ccccc2cn1`, the growth in the assay with NCI-H23 lung is 97.1% (inactive) and 114% (inactive); in the assay with NCI-H226 lung, 95.7% (inactive) and 96% (inactive); in the assay with NCI-H322M lung, 101% (inactive) and 98.4% (inactive); with HOP-62 NSCLC it was 101% (inactive); in the assay with NCI-H460 lung, 107% (inactive) and 108% (inactive); with HOP-92 NSCLC, 94.4% (inactive) and 101% (inactive). The growth was 109% (inactive) in the assay with NCI-H522 lung; 105% (inactive) and 111% (inactive) with 786-0 renal; 110% (inactive) and 119% (inactive) with COLO 205 colon.

Take `Nc1cc(N)c(N)cc1N`: the growth is -66% (active) in the assay on NCI-H23 lung; 93.9% (inactive) in the assay on NCI-H226 lung; 107% (inactive) in the assay with NCI-H322M lung; 58.3% (inactive) in the assay with HOP-62 NSCLC; 115% (inactive) in the assay with HOP-92 NSCLC; -80.9% (active) in the assay on NCI-H522 lung. The results for the growth with A549/ATCC NSCLC, with 786-0 renal and with COLO 205 colon were 88.1% (inactive), 51.7% (inactive) and 95.7% (inactive), respectively.

Consider `CCCCCCCCCCCCCCCCC(C(=O)O)C(O)(CC(=O)O)C(=O)O` (configuration not stated), for which the growth in the assay on NCI-H23 lung is 105% (inactive) and -38.2% (active); with NCI-H226 lung it was 107% (inactive) and -23.4% (active); in the assay on NCI-H322M lung it was 120% (inactive) and 20% (inactive); in the assay with HOP-62 NSCLC, 102% (inactive) and -2.31% (active); with NCI-H460 lung, 105% (inactive) and 4.08% (active); in the assay with HOP-92 NSCLC, 112% (inactive) and -1.67% (active). The growth in the assay with NCI-H522 lung was 90% (inactive) and -32.5% (active); in the assay with 786-0 renal, 99.7% (inactive) and 0.749% (active); in the assay on COLO 205 colon it was 114% (inactive) and -53.4% (active).

For `N#CC(C#N)N=Nc1cc(Cl)ccc1Cl`, the growth in the assay on NCI-H23 lung is 106% (inactive); in the assay with NCI-H226 lung it was 104% (inactive); in the assay on HOP-62 NSCLC, 104% (inactive); with NCI-H522 lung it was 89.8% (inactive); in the assay on A549/ATCC NSCLC, 98.4% (inactive); in the assay with 786-0 renal, 102% (inactive). In addition, in the assay with COLO 205 colon, the growth is 110% (inactive).

`c1ccc(CNCCNCc2ccccc2)cc1`: the growth is 90.4% (inactive) in the assay with NCI-H226 lung; 106% (inactive) in the assay with NCI-H322M lung; 98.8% (inactive) in the assay with HOP-62 NSCLC; 104% (inactive) with NCI-H460 lung; 80.6% (inactive) with HOP-92 NSCLC; 106% (inactive) with NCI-H522 lung. The growth in the assay with A549/ATCC NSCLC was 101% (inactive); in the assay with 786-0 renal, 107% (inactive).

For `O=C1CSC2=NCCN12`, the growth is 102% (inactive) and 85.5% (inactive) with NCI-H226 lung; 102% (inactive) and 94.5% (inactive) in the assay with NCI-H322M lung; 90.9% (inactive) and 95.9% (inactive) with HOP-62 NSCLC; 96.3% (inactive) and 99.3% (inactive) in the assay with NCI-H460 lung; 112% (inactive) and -2.23% (active) with HOP-92 NSCLC; 59.3% (inactive) and 99.1% (inactive) in the assay with NCI-H522 lung. The growth was 92.9% (inactive) and 113% (inactive) in the assay with A549/ATCC NSCLC; 80.7% (inactive) and 61.7% (inactive) in the assay on 786-0 renal; 104% (inactive) and 127% (inactive) in the assay with COLO 205 colon.
